# DRD3 antagonist: D3 dopamine receptor (human) antagonism; P35462; D3R cells, DiscoveRx beta-arrestin luminescence, antagonist mode; hits give low values; max response, negative = inhibition, %; 2.5% of 360,000 active; in the data active = max response below about -50%; inconclusive = no clear call, values can overlap the other calls; also: % is scaled to controls: 0 for no effect and ±100 for the full control effect
#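 Cells plated overnight at 1500 cells/well, then exposed to library compounds with dopamine controls for 90 minutes at 37 degrees C. DiscoveRx reagent added for 30–60 minutes at room temperature; luminescence read, quantitative HTS format.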
# IL-1B inflam inh: inhibitors of inflammasome signaling (IL-1 beta secretion); THP-1 LPS/ATP IL-1B secretion, AlphaLISA, 16 h; hits give low values; activity change, % at 57.5 µM; 4.7% of 360,000 active; AID 743279; in the data active = activity change below about -50%; inconclusive = mostly about -30% to -49%; also: % is scaled to controls: 0 for no effect and ±100 for the full control effect
#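 Secreted IL-1B measured by AlphaLISA bead assay after 16 h compound exposure of THP-1 cells; compounds (final up to 57.5 uM) added 1 h before LPS (250 ng/mL) and ATP (1.25 mM) stimulation; lower signal means less secretion.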
# DT40 TDP1 CPT: DT40-hTDP1 cell growth loss with CPT | chicken DT40 Tdp1-/-;hTDP1 cells + 20 nM CPT, ATP luminescence, 48 h | Potency, µM (doses to about 46.2 µM), for the others: at the top dose activity change, negative = growth inhibition, usual class: inhibitors | 12% of 420,000 active | AID 686979; also: potency is read from the fitted curve at half-maximal effect; % is scaled to controls: 0 for no effect and ±100 for the full control effect; nearly all actives have a fitted effect of over 55% in size
#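 Chicken DT40 Tdp1-/- cells complemented with human TDP1, 400 cells/well, exposed to compounds plus 20 nM camptothecin for at least 48 h at 37 C; viability read as ATP content by CellTiter-Glo luminescence.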
# ClpP mod: qHTS Assay for Activators of ClpP. ATP-dependent Clp protease proteolytic subunit (Bacillus subtilis (strain 168)), P80244. purified B. subtilis ClpP, FRET peptide cleavage, 20 min. Potency, µM (doses to about 57.5 µM), without a hit: top-dose activity change, negative = active. 1.9% of 340,000 active. AID 651965, 2013; active = well fitted falling curve with a large enough effect; inconclusive = small, poorly fitted or top-dose-only effect; inactive = no such curve, though single readings can be large or run the other way; also: potency is read from the fitted curve at half-maximal effect; the source files actives as falling curves though it sought activators and does not explain the sign; nearly all actives have a fitted effect of over 65% in size
# Target sequence (P80244 whole entry, looked up): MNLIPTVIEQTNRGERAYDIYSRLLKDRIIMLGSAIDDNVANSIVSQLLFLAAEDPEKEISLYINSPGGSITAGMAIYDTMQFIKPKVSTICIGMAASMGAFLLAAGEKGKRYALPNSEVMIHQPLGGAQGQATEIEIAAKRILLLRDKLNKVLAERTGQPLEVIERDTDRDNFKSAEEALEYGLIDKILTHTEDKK
#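 Purified B. subtilis ClpP, 10 microg/mL final in Tris/HCl pH8 with KCl, BSA, glycerol and Tween-20, cleaved an Abz/nitrotyrosine-quenched decapeptide. Fluorescence (ex 320, em 430) was read at 0 and 20 min at room temperature. Delta was normalized to 5.8 microM ADEP and DMSO/no-enzyme controls.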
# DRD3 agonist: agonists of human D3 dopamine receptor. P35462. D3R DiscoveRx beta-arrestin cells, luminescence, 90 min. max activation, %. 0.58% of 410,000 active; in the data active = max activation above about 30%; also: 0% is about no effect
#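 Agonist-mode cell screen: cells plated at 1500/well and incubated overnight at 37 °C, then exposed to library compounds for 90 min at 37 °C. Detection reagent was added for 30–60 min at room temperature, and luminescence was read.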
# DT40 TDP1 no CPT: qHTS for Inhibitors of human tyrosyl-DNA phosphodiesterase 1 (TDP1): qHTS in cells in absence of CPT | Potency, µM (highest dose often 46.2 µM), for inactives: top-dose activity change, negative = growth inhibition, most hits filed as inhibitors | AID 686978, 2013 | DT40 Tdp1-/- hTDP1 cells, no CPT, ATP luminescence, 48 h | 15% of 420,000 active; also: potency is read from the fitted curve at half-maximal effect; % is scaled to controls: 0 for no effect and ±100 for the full control effect; nearly all actives have a fitted effect of over 55% in size
#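 Growth of hTDP1-complemented DT40 Tdp1-knockout cells is measured by ATP luminescence after at least 48 hr compound exposure at 37 °C, with DMSO substituting for the 20 nM CPT used in the parallel screen.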
# Active calls of the source: *; i = inactive; ? = inconclusive; . = not tested or not shown. Shown are actives, neighbours in structure and some others; about 21% of the full set was active somewhere. Unless noted, calls follow the shape of the dose curve; as a rule, active = well fitted inhibition curve with a large enough effect; inconclusive = small, poorly fitted or top-dose-only effect; inactive = flat fitted curve, though single readings scatter.
SMILES,DRD3 antagonist,IL-1B inflam inh,DT40 TDP1 CPT,ClpP mod,DRD3 agonist,DT40 TDP1 no CPT
Brc1cc(-c2ccccc2)nc(-c2ccccc2)n1,-18,-84*,5%,.,-3,-16%
CCOC(=O)N1CCc2c(sc(NCc3sccc3C)c2C(=O)Nc2ccccc2OCC)C1,.,.,?,1%,4,23µM*
O=C(O)CCc1cccc2ccccc12,.,.,0%,0%,.,-17%
CC1CN(C(=O)Cn2cc(SCC(=O)N3CCOCC3)c3ccccc32)CC(C)O1 (configuration not stated),8,0,-14%,1%,5,6%
O=C(NC(=O)c1ccccc1)Nc1ccc(-c2cc(C(F)(F)F)nn2-c2ccccc2)cc1,.,.,-27%,-1%,-22,-8%
Cc1ccc(-n2ncc3c(=O)n(CC(=O)N4CCN(c5ccccc5)CC4)cnc32)cc1,16,-1,-24%,-2%,6,-23%
COc1cccc(-c2cc(C(=O)N3CCN(C(c4ccccc4)c4ccccc4)CC3)no2)c1,?,-9,21µM*,-10%,-3,26µM*
Cc1ccc(CNc2cnccn2)cc1,12,-8,-30%,14µM*,-2,-15%
CCOC(=O)c1ccccc1NC(=O)N1CCn2c(C)ccc2C1CC (configuration not stated),?,1,23µM*,?,8,?
O=C(CCc1nnc(CCCCc2ccccc2)o1)NCCN1CCCCC1=O,-1,16,-11%,.,-23,-18%
O=C(O)CN1C2=NCCCN2c2ccccc21,-17,21,15%,.,-2,2%
COc1ccc(OC)c(NC(=O)CCc2c(C)nc3c(c(C)nn3C(C)(C)C)c2C)c1,.,.,?,-1%,1,16µM*
CCn1nnc2cc(C(=O)Nc3cccc(Cl)c3C)ccc21,.,.,?,-1%,-8,16µM*
COc1ccc(S(N)(=O)=O)cc1C(=O)OCCCC(=O)c1ccccc1,6,44,?,1%,10,?
O=C(COc1ccccc1)Nc1nc(-c2cccnc2)cs1,26,21,?,1%,13,?
Cc1cccc(Cc2c(C)nc3c(C(=O)NCc4ccco4)cnn3c2C)c1,?,-78*,22µM*,32µM*,-6,11µM*
CCNc1nc2c(c(=O)n(Cc3ccccc3)c(=O)n2C)n1Cc1ccccc1,?,?,?,4%,6,?
Cc1c(NC(=O)CSc2nc3ccccc3[nH]2)c(=O)n(-c2ccccc2)n1C,-78*,4,-1%,1%,7,9%
COc1cc(NS(=O)(=O)c2ccc(NC(=O)CCC(=O)O)cc2)nc(OC)n1,-18,-10,-6%,.,-9,-21%
OCCNCCSc1ccc(Cl)cc1,2,-13,-16%,1%,-4,?
COc1ccc(C(=O)/C=C/N(C)C)cc1OC,2,-13,?,0%,1,?
COc1ccc(/C=C/C(=O)OCC(=O)N2c3ccccc3CC2C)c(OC)c1 (configuration not stated),-22,-20,?,56%,-2,18µM*
CCOC(=O)c1cnc(-n2nc(C)cc2C)nc1NCCO,-14,-4,-12%,?,-14,-17%
COc1ccc2c(c1)c1ncn(Cc3ccco3)c(=O)c1n2C,5,-13,-5%,-4%,-2,13µM*

# Source: PubChem (National Center for Advancing Translational Sciences (NCATS))
